From the supplement of paper PMC8728848
The entries come from a sample that favours the strongest signals as a whole.

Tests used:
Test in all cases: glycan array binding signal (z-score within array); higher = stronger binding
Details in all cases: glycan notation: IUPAC condensed, linker removed
[1] = biological target: Fuc(a1-2)Gal(b1-3)GalNAc(a1-3)[Fuc(a1-2)]Gal(b1-4)GlcNAc
In short: (§1)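 Arrays were curated from the Consortium for Functional Glycomics database, 3228 in total, and kept only where the protein sequence was available. Binding is expressed as a within-array Z-score. This score was averaged across arrays of the same protein sequence at different concentrations or buffers and across linkers, and negative values can be read as non-binding.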

[2] = biological target: Fuc(a1-2)Gal(b1-3)GlcNAc(b1-3)Gal(b1-4)Glc
In short: as §1

[3] = biological target: Fuc(a1-2)Gal(b1-3)[Fuc(a1-4)]GlcNAc(b1-3)[Gal(b1-4)GlcNAc(b1-6)]Gal(b1-4)Glc
In short: as §1

[4] = biological target: Fuc(a1-2)[Gal(a1-3)]Gal(b1-3)GlcNAc(b1-2)Man(a1-3)[Fuc(a1-2)[Gal(a1-3)]Gal(b1-3)GlcNAc(b1-2)Man(a1-6)]Man(b1-4)GlcNAc(b1-4)GlcNAc
In short: as §1

[5] = biological target: Fuc(a1-2)[Gal(a1-3)]Gal(b1-3)GlcNAc(b1-2)Man(a1-3)[Fuc(a1-2)[Gal(a1-3)]Gal(b1-3)GlcNAc(b1-2)Man(a1-6)]Man(b1-4)GlcNAc(b1-4)[Fuc(a1-6)]GlcNAc
In short: as §1

[6] = biological target: Fuc(a1-2)[Gal(a1-3)]Gal(b1-3)GlcNAc(b1-3)GalNAc
In short: as §1

[7] = biological target: Fuc(a1-2)[Gal(a1-3)]Gal(b1-4)GlcNAc(b1-2)Man
In short: as §1

[8] = biological target: Fuc(a1-2)[Gal(a1-3)]Gal(b1-4)GlcNAc(b1-2)Man(a1-3)[Fuc(a1-2)[Gal(a1-3)]Gal(b1-4)GlcNAc(b1-2)Man(a1-6)]Man(b1-4)GlcNAc(b1-4)GlcNAc
In short: as §1

[9] = biological target: Fuc(a1-2)[Gal(a1-4)]Gal(b1-4)GlcNAc
In short: as §1

[10] = biological target: Fuc(a1-2)[GalNAc(a1-3)]Gal(b1-3)GlcNAc(b1-2)Man(a1-3)[Fuc(a1-2)[GalNAc(a1-3)]Gal(b1-3)GlcNAc(b1-2)Man(a1-6)]Man(b1-4)GlcNAc(b1-4)GlcNAc
In short: as §1

[11] = biological target: Fuc(a1-2)[GalNAc(a1-3)]Gal(b1-3)GlcNAc(b1-3)GalNAc
In short: as §1

[12] = biological target: Fuc(a1-2)[GalNAc(a1-3)]Gal(b1-4)GlcNAc(b1-2)Man(a1-3)[Fuc(a1-2)[GalNAc(a1-3)]Gal(b1-4)GlcNAc(b1-2)Man(a1-6)]Man(b1-4)GlcNAc(b1-4)[Fuc(a1-6)]GlcNAc
In short: as §1

[13] = biological target: Fuc(a1-2)[GalNAc(a1-3)]Gal(b1-4)GlcNAc(b1-3)GalNAc
In short: as §1

[14] = biological target: Fuc(a1-2)[GalNAc(b1-3)]Gal
In short: as §1

[15] = biological target: Fuc(a1-3)[Gal(b1-4)]GlcNAc(b1-4)Gal(b1-4)[Fuc(a1-3)]GlcNAc(b1-4)Gal(b1-4)[Fuc(a1-3)]GlcNAc
In short: as §1

[16] = biological target: Fuc(a1-3)[GalNAc(b1-4)]GlcNAc
In short: as §1

[17] = biological target: Gal(a1-3)Gal(b1-3)[Fuc(a1-4)]GlcNAc(b1-2)Man(a1-3)[Gal(a1-3)Gal(b1-3)[Fuc(a1-4)]GlcNAc(b1-2)Man(a1-6)]Man(b1-4)GlcNAc(b1-4)GlcNAc
In short: as §1

Gal(a1-3)Gal(b1-4)GlcNAc = biological target: Gal(a1-3)Gal(b1-4)GlcNAc
In short: as §1

[18] = biological target: Gal(a1-3)Gal(b1-4)GlcNAc(b1-6)GalNAc
In short: as §1

[19] = biological target: Gal(b1-3)GlcNAc(b1-3)Gal(b1-4)GlcNAc(b1-2)Man(a1-3)[Gal(b1-3)GlcNAc(b1-3)Gal(b1-4)GlcNAc(b1-2)Man(a1-6)]Man(b1-4)GlcNAc(b1-4)GlcNAc
In short: as §1

[20] = biological target: Gal(b1-3)[Fuc(a1-4)]GlcNAc(b1-3)Gal(b1-3)[Fuc(a1-4)]GlcNAc
In short: as §1

[21] = biological target: Gal(b1-3)[Fuc(a1-4)]GlcNAc(b1-3)Gal(b1-4)GlcNAc
In short: as §1

Gal(b1-4)Glc = biological target: Gal(b1-4)Glc
In short: as §1

[22] = biological target: Gal(b1-4)GlcNAc(b1-3)Gal(b1-4)GlcNAc(b1-3)Gal(b1-4)GlcNAc
In short: as §1

[23] = biological target: Gal(b1-4)GlcNAc(b1-3)Gal(b1-4)GlcNAc(b1-3)Gal(b1-4)GlcNAc(b1-3)Gal(b1-4)GlcNAc(b1-3)Gal(b1-4)GlcNAc(b1-2)Man(a1-3)[Gal(b1-4)GlcNAc(b1-3)Gal(b1-4)GlcNAc(b1-3)Gal(b1-4)GlcNAc(b1-3)Gal(b1-4)GlcNAc(b1-3)Gal(b1-4)GlcNAc(b1-2)Man(a1-6)]Man(b1-4)GlcNAc(b1-4)[Fuc(a1-6)]GlcNAc
In short: as §1

[24] = biological target: Gal(b1-4)GlcNAc(b1-3)Gal(b1-4)GlcNAc(b1-3)GalNAc
In short: as §1

[25] = biological target: Gal(b1-4)GlcNAc(b1-3)Gal(b1-4)GlcNAc(b1-3)[Gal(b1-4)GlcNAc(b1-3)Gal(b1-4)GlcNAc(b1-6)]GalNAc
In short: as §1

Gal3S(b1-4)GlcNAc6S = biological target: Gal3S(b1-4)GlcNAc6S
In short: as §1

[26] = biological target: Gal3S(b1-4)[Fuc(a1-3)]GlcNAc
In short: as §1

Gal3S6S(b1-4)GlcNAc6S = biological target: Gal3S6S(b1-4)GlcNAc6S
In short: as §1

KISKRILTGKK [NK11 (Sus scrofa)]
glycan array binding signal (z-score) [1]: -0.539 | glycan array binding signal (z-score) [2]: 0.203 | glycan array binding signal (z-score) [3]: -0.767 | glycan array binding signal (z-score) [4]: -0.23 | glycan array binding signal (z-score) [5]: -0.614 | glycan array binding signal (z-score) [6]: 0.052 | glycan array binding signal (z-score) [7]: -0.085 | glycan array binding signal (z-score) [8]: 0.702 | glycan array binding signal (z-score) [9]: 0.014 | glycan array binding signal (z-score) [10]: -0.032 | glycan array binding signal (z-score) [11]: 0.052 | glycan array binding signal (z-score) [12]: 0.421 | glycan array binding signal (z-score) [13]: -1.25 | glycan array binding signal (z-score) [14]: -0.608 | glycan array binding signal (z-score) [15]: -0.886 | glycan array binding signal (z-score) [16]: -0.401 | glycan array binding signal (z-score) [17]: -0.06 | glycan array binding signal (z-score) (Gal(a1-3)Gal(b1-4)GlcNAc): -0.302 | glycan array binding signal (z-score) [18]: -0.147 | glycan array binding signal (z-score) [19]: -0.818 | glycan array binding signal (z-score) [20]: -0.425 | glycan array binding signal (z-score) [21]: 3.41 | glycan array binding signal (z-score) (Gal(b1-4)Glc): -0.144 | glycan array binding signal (z-score) [22]: -0.612 | glycan array binding signal (z-score) [23]: -0.483 | glycan array binding signal (z-score) [24]: 2.91 | glycan array binding signal (z-score) [25]: 3.55 | glycan array binding signal (z-score) (Gal3S(b1-4)GlcNAc6S): 3.4 | glycan array binding signal (z-score) [26]: 2.52 | glycan array binding signal (z-score) (Gal3S6S(b1-4)GlcNAc6S): 1.05
